# Data reported in PubChem BioAssay (NCI).
# This is part of a sample that, as a whole, favours compounds with a hit. Of some 83,000 tested, about 20% had one in any assay.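 In brief: 96-well plates, 48 h treatment, single concentration, percent growth endpoint.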 A number with no mark means an inactive call. Calls of active or inactive are those of the source. The calls were made as follows: active = growth percent below 10; inactive = the rest.
# Columns and labels:
# Assay in all cases: NCI-60 one-dose screen, 48 h (100 = growth as untreated, 0 = no growth, -100 = all killed)
# Settings in all cases: 10 µM unless noted
# HCT-15 colon = test system: HCT-15 colon
# HT29 colon = test system: HT29 colon
# SNB-75 CNS = test system: SNB-75 CNS
# SNB-19 CNS = test system: SNB-19 CNS
# U251 CNS = test system: U251 CNS
# PC-3 prostate = test system: PC-3 prostate
# SK-MEL-5 melanoma = test system: SK-MEL-5 melanoma
# UACC-62 melanoma = test system: UACC-62 melanoma
# LOX IMVI melanoma = test system: LOX IMVI melanoma
# SK-MEL-28 melanoma = test system: SK-MEL-28 melanoma
SMILES,growth (HCT-15 colon),growth (HT29 colon),growth (SNB-75 CNS),growth (SNB-19 CNS),growth (U251 CNS),growth (PC-3 prostate),growth (SK-MEL-5 melanoma),growth (UACC-62 melanoma),growth (LOX IMVI melanoma),growth (SK-MEL-28 melanoma)
Cc1ccc2c(c1)nc(C)n2-c1ncnc2c1CC(C)c1cc(O)ccc1N2C (stereo not given),26.7%,36.8%,25.3%,48.7%,20%,29.6%,23.7%,39.3%,43%,61.1%
COc1ccc2c(c1)CC[C@@H]1[C@@H]2CC[C@]2(C)c3c(cc(C#N)c4c3sc3ccccc34)C[C@@H]12,104%,100%,86%,104%,104%,85.5%,95.9%,99.5%,96.8%,110%
COc1ccc2c(O)c(/C=C3\N=Nc4ncccc43)oc2c1C[C@@H]1CCNC[C@H]1F,-1.3% (active),5.21% (active),-57.3% (active),1.93% (active),-84.7% (active),-29.1% (active),5.56% (active),-33.2% (active),-93% (active),5.44% (active)
C[C@H](c1nc2ccc(C#N)cc2[nH]1)[C@H]1CC[C@H]2[C@@H]3CCC4=CC(=O)CC[C@]4(C)[C@H]3CC[C@]12C,44.7%,32.9%,75.7%,71.6%,65.3%,28.5%,50.4%,56.6%,71.7%,89.4%
CS(=O)(=O)Nc1cc(-c2ccc3ncnc(Nc4ccc(F)c(Cl)c4)c3c2)ccc1Cl,41.3%,34.8%,30.5%,57.6%,42.4%,36.8%,28.8%,53.8%,37.9%,57.1%
Cn1c2ccccc2c2c3c(c4c5cc(Br)ccc5n(C)c4c21)C(=O)N(O)C3=O,21%,52.6%,38.9%,16%,3.06% (active),47%,-35.4% (active),-4.53% (active),-77.9% (active),54.3%
CSc1ccc2c3c(n(C[C@H](O)CO)c(=O)c2c1)-c1ccccc1C3=O,18.6%,16.5%,61.2%,32.6%,14.2%,44.5%,44.3%,37.5%,-3.11% (active),72.3%
COc1cc2c(c(OC)c1OC)C(=O)CC(c1cccc(C(=O)Nc3ccccc3Br)c1)O2 (stereo not given),88.1%,84%,76.2%,88.4%,94.8%,68.4%,80.2%,80.8%,84.2%,104%
O=C(CSc1nnnn1-c1ccccc1)Nc1ccc(Oc2ccccc2)cc1,97.4%,108%,101%,98.8%,101%,96.1%,103%,82.3%,104%,100%
Cc1ccc(OCCOCCOCCOc2ccc(C)n(O)c2=S)c(=S)n1O,35.8%,30%,59.2%,33.8%,31.1%,34.7%,58.3%,15.6%,30.5%,48.8%
COc1cc(OC)c2c(=O)c3c(CC=C(C)C)cc(OC)c(O)c3oc2c1,59.8%,95.4%,60%,92.7%,85.1%,99.2%,76.4%,75.2%,82%,88.4%
COc1ccc(-c2cc(-c3cccnc3)nc3sc4c(N)c(C(C)=O)c(-c5ccccc5)nc4c23)cc1OC,73.6%,52.5%,63.5%,86%,55.6%,54.9%,39.4%,75.5%,75.5%,70%
Nc1nc(N)c2c(n1)NC(c1cccc(Nc3ccnc4cc(C(F)(F)F)ccc34)c1)CC(c1ccc3c(c1)OCO3)=N2 (stereo not given),37.4%,23.8%,78.7%,76.5%,56.4%,48.5%,66.4%,90.6%,65.7%,96.3%
